Bioassay records deposited in PubChem by several laboratories.
Compounds with a hit are over-represented: about 4.5% of the library has one in this group of screens.
tim23-1 inh: tim23-1 yeast growth inhibition. S. cerevisiae tim23-1 growth, BacTiter-Glo luminescence, 24 h. inhibition, % at 20 µM. hit rate 1.3% among 330,000;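 active = growth inhibition of the mutant yeast at or above 50%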;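 also: temperature-sensitive mutant grown at 25 °C; plate controls were DMSO-treated mutant yeast for no effect and medium wells lacking yeast for full effect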
tim10-1 inh: inhibits growth of tim10-1 mutant yeast; S. cerevisiae tim10-1 ts strain growth, BacTiter-Glo, 24 h; inhibition, % at 20 µM; hit rate 2.2% among 330,000;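 active = inhibition of at least 40%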;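 also: mutant grown at 25 °C; 0% = DMSO wells with yeast and 100% = wells holding no yeast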
PfHsp90 yeast 2: inhibits growth of yeast expressing Plasmodium falciparum Hsp90 | hit rate 0.32% among 310,000 | inhibition, % at 9.4 µM | AID 504621 | S. cerevisiae expressing PfHsp90, BacTiter-Glo ATP, 48 h; yeast lacking PDR1 and PDR3 efflux regulators;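 active = every replicate shows inhibition above about 80%, whatever the replicate mean, limit read from the data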;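 also: 0% = DMSO neutral controls and 100% = 20 µM radicicol positive controls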
TIM10 inh: inhibits growth of TIM10 yeast strain; hit rate 1.4% among 330,000; S. cerevisiae TIM10 strain growth, BacTiter-Glo luminescence, 24 h; inhibition, % at 10 µM; AID 463195;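 active = inhibition of 40% or more at the single tested concentration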;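 also: wild-type TIM10 isogenic control strain grown at permissive 25 °C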
SKKanGAS inh: SKKanGAS growth inhibition; S. pyogenes SKKanGAS, kanamycin growth, BacTiter-Glo, 6 h; inhibition, % at 7.5 µM; hit rate 1.3% among 300,000; AID 1662;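 active = mean replicate score, as percent of positive control median, at least 50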;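 also: strain carries kanamycin resistance gene driven by streptokinase promoter and grows in 40 µg/ml kanamycin; loss of luminescence reflects streptokinase promoter inhibition or plain growth inhibition; 0% = median of DMSO wells and 100% = positive control at its reference dose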
NLRP3 yeast inh: blocks the NALP3 inflammasome reconstituted in yeast. hit rate 0.39% among 330,000. inhibition, % at 10 µM. Yeast reconstituted NLRP3/ASC/caspase-1, beta-gal luminescence, 24 h;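 active = inhibition of 50% or more; inactive = inhibition below 50%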;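 also: plate controls were induced DMSO wells for no effect and uninduced yeast grown without galactose for full effect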
tim10-1 conf: tim10-1 yeast growth inhibition, confirmed; shares compounds with tim10-1 inh; S. cerevisiae tim10-1 ts strain growth, BacTiter-Glo, 24 h; inhibition, % at 20 µM; hit rate 56% among 7,400;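 active = inhibition of yeast growth at or above a set limit in either of two repeat tests at 20 µM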;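 also: tim10-1 mutant grown at permissive 25 °C to find synthetic lethal compounds; 0% = DMSO yeast wells and 100% = medium wells without yeast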
tim10 confirm: confirmation of TIM10 yeast growth inhibitors; shares compounds with TIM10 inh; S. cerevisiae tim10 strain growth, BacTiter-Glo luminescence, 24 h; inhibition, % at 10 µM; hit rate 63% among 4,600;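 active = inhibition of yeast growth at or above a set limit in either of two replicates at 10 µM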;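 also: this counterscreen used the strain with wild-type TIM10; 0% = yeast with DMSO and 100% = medium wells lacking yeast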
tim23-1 conf: confirmation of tim23-1 mutant yeast growth inhibitors; AID 463218; hit rate 83% among 4,400; S. cerevisiae tim23-1 growth, BacTiter-Glo luminescence, 24 h; shares compounds with tim23-1 inh; inhibition, % at 20 µM;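 active = inhibition above about 39% in either of two replicate wells at 20 µM, limit read from the data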;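 also: temperature-sensitive tim23-1 mutant grown at 25 °C; 0% = DMSO wells with yeast and 100% = medium wells without yeast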
The depositor's hits bear a star; nt = no result given.

SMILES	tim23-1 inh	tim10-1 inh	PfHsp90 yeast 2	TIM10 inh	SKKanGAS inh	NLRP3 yeast inh	tim10-1 conf	tim10 confirm	tim23-1 conf
CC(C)CN1C(=O)/C(=C(/C#N)C(=O)NC2CCCCC2)c2ccccc21	64.0*	72.0*	nt	79.1*	-1.5	-2.8	71.2*	78.9*	50.1*
COCCn1c(-c2ccc(C)cc2)nc2oc3cc(OC)ccc3c(=O)c2c1=O	5.8	-6.8	31.5	-3.1	0.7	7.1	nt	nt	nt
CC(=O)C[C@H](O)CC(=O)[C@@H]1OC(=O)[C@H](C)C/C=C\Cc2ccccc21	11.3	16.7	-14.8	-1.3	nt	-1.4	nt	nt	nt
O=C(NCc1ccncc1)c1cccc(S(=O)(=O)NCc2ccccc2)c1	-11.2	-13.9	6.9	-1.7	-11.3	22.2	nt	nt	nt
CCN1CCN(c2ccc(S(=O)(=O)N3CCOCC3)cc2NC(=O)/C=C/c2cccc(OC)c2OC)CC1	-12.9	-13.2	13.5	3.0	31.0	6.9	nt	nt	nt
Cc1ccc(NC(=S)NC(=O)C2CC2)cc1Cl	61.1*	48.5*	-2.2	29.8	nt	38.1	14.4	nt	49.0*
CC1CCCCC1NC(=O)/C(C#N)=C/c1ccc2c(c1)OCCO2 (centres undefined)	62.8*	49.8*	nt	55.4*	1.6	24.5	53.0*	5.2	62.5*
CCOC(=O)c1ccc(NC(=O)Nc2ncc(Cl)cc2Cl)cc1	56.3*	70.1*	nt	76.1*	8.8	14.0	77.5*	76.4*	68.7*
CCOc1ccc(N=C2SC(C(=O)Nc3ccccc3C#N)C(N)=C2C(=O)Nc2ccc(Cl)cc2)cc1 (centres undefined)	15.9	11.5	-23.6	-0.3	36.1	17.3	nt	nt	nt
COc1cc(OC)c(NC(=S)Nc2cc(Cl)cc(Cl)c2)cc1Cl	53.7*	54.5*	-4.2	41.1*	2.5	4.2	52.7*	-9.4	58.5*
Nn1c(COc2cccc(Br)c2)nnc1SCC(=O)NCC1CCCO1 (centres undefined)	12.5	5.8	-1.0	-2.6	nt	16.7	nt	nt	nt
CC(CNC(=O)c1ccc(C#N)cc1)NC(=O)c1ccc(C#N)cc1 (centres undefined)	nt	nt	0.4	nt	-2.5	nt	nt	nt	nt
Cc1ccc(N2C(=O)c3ccc(N)cc3C2=O)cc1C	51.5*	42.5*	nt	33.8	3.5	20.0	36.4*	nt	43.0*
CC(Oc1ccccc1F)c1nnc(SCC(=O)NCc2ccc3c(c2)OCO3)o1 (centres undefined)	23.6	20.3	-14.7	6.3	nt	14.6	nt	nt	nt
COc1ccc(Cn2c(SCc3ccccc3C)nc3cc(OC)c(OC)cc3c2=N)cc1	50.9*	49.6*	11.1	3.2	60.1*	16.1	-27.2	nt	1.1
O=C(COc1coc(CN2CCN(Cc3ccccc3)CC2)cc1=O)Nc1ccccc1	-1.4	3.1	12.1	3.6	-14.4	7.0	nt	nt	nt
C[C@H](CO)N1C[C@H](C)[C@@H](CN(C)Cc2ccc3c(c2)OCO3)Oc2c(NC(=O)Cc3ccccc3)cccc2C1=O	0.8	-6.0	-11.6	-2.1	nt	5.9	nt	nt	nt
CC(=O)n1c2c(c3ccccc31)OC(N)=C(C#N)C2c1ccc(C(C)C)cc1 (centres undefined)	55.3*	42.0*	13.0	35.4	12.3	14.0	36.6*	nt	52.2*
COc1cccc(C(=O)O/N=C(\N)Cc2ccc(Cl)cc2)c1	58.1*	52.8*	-15.4	85.1*	4.9	17.3	29.9	-1.8	42.6*
O=C(CC1CC2CCC1C2)OCC(=O)c1c[nH]c2ccccc12 (centres undefined)	51.9*	41.6*	1.3	35.0	-5.6	16.8	25.6	nt	67.6*
CCC(=O)N1CCC(NC(=O)Nc2ccc(OC(F)(F)F)cc2)CC1	1.7	0.5	-22.8	5.9	nt	-5.1	nt	nt	nt
N/C(Cc1ccccc1)=N\OC(=O)c1cccc2ccccc12	68.1*	76.7*	-7.9	85.2*	4.3	-4.8	57.2*	90.9*	49.6*
Nc1ncnc2c1ncn2C1OC(COP(=O)(O)O)C(O)C1O (centres undefined)	81.3*	85.5*	97.1*	72.9*	-1.1	20.7	84.2*	60.4*	87.6*
O=C(OCn1ncc(Cl)c(Cl)c1=O)c1ccc(F)cc1	75.3*	66.1*	nt	58.5*	3.8	-3.4	60.8*	54.0*	85.0*
Nc1cc(Cl)nc(N/N=C/c2c(O)ccc3ccccc23)n1	66.1*	49.8*	-2.9	44.5*	-12.4	46.4	38.3*	-9.2	70.0*
SMILES	tim23-1 inh	tim10-1 inh	PfHsp90 yeast 2	TIM10 inh	SKKanGAS inh	NLRP3 yeast inh	tim10-1 conf	tim10 confirm	tim23-1 conf
COc1ccc(NC(=O)CN(C)C(=O)CSCc2c(C)noc2C)cc1	8.3	6.1	2.0	19.7	-6.9	15.2	nt	nt	nt
CCC1Nc2ncnc(N3CCCCC3)c2N(Cc2ccc(Cl)cc2)C1=O (centres undefined)	45.9	15.2	14.2	18.7	nt	15.5	nt	nt	nt
CCN(CC(=O)Nc1ccc2c(c1)OCCO2)C(=O)c1ccccc1Br	27.5	18.8	nt	14.2	nt	9.3	nt	nt	nt
O=[N+]([O-])c1cc(-c2ncccn2)c([N+](=O)[O-])s1	51.1*	88.2*	-5.3	91.0*	1.2	38.3	83.7*	98.7*	91.5*
Cc1ccc(CNc2oc(-c3cccs3)nc2C#N)cc1	52.2*	43.7*	-12.3	17.8	1.0	37.9	25.8	nt	46.5*
COc1ccc(NC(=O)c2ccco2)cc1NC(=O)c1ccc(Br)o1	55.2*	43.9*	10.7	76.4*	-8.7	36.4	22.7	61.0*	74.5*
Cc1ccc(NS(=O)(=O)c2c(C)[nH]c(C)c2C(=O)N2CCCCC2)c(Cl)c1	2.2	-1.6	9.6	-2.1	1.2	14.6	nt	nt	nt
O=C(NC1CCCC1)C(c1ccccn1)N(Cc1ccccc1F)C(=O)c1csnn1 (centres undefined)	10.5	24.1	-7.3	-3.0	-1.1	5.5	nt	nt	nt
O=[N+]([O-])c1ccc(Cl)c(S(=O)(=O)NC2=NCCC2)c1	-8.2	-13.3	nt	-8.0	nt	12.5	nt	nt	nt
Cc1ccc(NC(=O)c2nc(S(=O)(=O)Cc3ccccc3C)ncc2Cl)cc1C	67.5*	42.0*	-14.2	-32.8	67.8*	14.4	-53.9	nt	59.5*
CC(NC(=O)C1CCN(c2nnc(N3CCCC3=O)s2)CC1)c1ccccc1 (centres undefined)	-1.2	-3.4	-15.2	5.5	0.6	2.6	nt	nt	nt
Cn1cc([N+](=O)[O-])c(C(=O)Nc2ccc(-c3nc4ccccc4o3)cc2)n1	-27.8	-0.9	10.4	-18.5	nt	27.1	nt	nt	nt
Cc1cc(OCc2cc(C(=O)N3CCN(CC4CC4)CC3)no2)cc(C)c1Cl	22.6	34.5	20.8	22.1	1.3	32.0	nt	nt	nt
Cc1ccc(/C(N)=N/OC(=O)Cc2ccccc2)cc1	27.8	33.0	-14.6	39.6	9.5	14.3	nt	nt	nt
Cn1ccc2cc(-c3csc(N4CCC(C(N)=O)CC4)n3)ccc21	3.4	-5.5	nt	1.0	nt	7.5	nt	nt	nt
